Reference: PubChem BioAssay (NCI)
This is part of a sample that, as a whole, favours compounds with a hit. Of some 83,000 tested, about 20% had one in any assay.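 Percent growth is the endpoint: 0 to 100 indicates growth inhibition (40 means 60% inhibition), 0 means no net growth, and negative values indicate cell death.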 Unmarked numbers belong to inactive results. Activity calls are given as the source filed them. The calls were made as follows: active = growth percent below 10; inactive = the rest.

Tested on: RXF 393 renal
Assay: NCI-60 one-dose screen, 48 h (100 = growth as untreated, 0 = no growth, -100 = all killed)
Conditions: 10 µM unless noted

Row | Compound | growth
1 | O=NN1CCCc2cccc(O)c21 | -4.04% (active)
2 | Fc1ccc2c(c1)c(-c1nc(-c3c[nH]c4ncccc34)cs1)cn2CCN1CCOCC1 | 61.6%
3 | CC(=O)Nc1nc2c(s1)CC[C@@]1(C)C2=CC[C@H]2[C@@H]3CC[C@H](O)[C@@]3(C)CC[C@@H]21 | 23.5%
4 | CN(C)CC(C(=O)Cc1ccccc1)c1ccccc1 (configuration not stated) | 6.5% (active)
5 | CCOC(=O)[C@@H](C)C[C@H](Cc1ccccc1)NC(=O)c1csc([C@@H](C[C@H](C(C)C)N(C)C(=O)[C@H](CCC(C)C)NC(=O)[C@H]2CCCCN2C)OC(C)=O)n1 | 12.6%
6 | CCCCCCCCCCCCCCCCCC1OC[C@H](COC(=O)O[C@@H](C(=O)O[C@H]2C[C@@]3(O)[C@@H](OC(=O)c4ccccc4)[C@@H]4[C@]5(OC(C)=O)CO[C@@H]5C[C@H](O)[C@@]4(C)C(=O)[C@H](OC(C)=O)C(=C2C)C3(C)C)[C@@H](NC(=O)c2ccccc2)c2ccccc2)O1 (some centres not stated) | 65.2%
7 | c1cnc2[nH]cc(-c3csc(-c4cn(CCCCN5CCCCC5)c5ccccc45)n3)c2c1 | 87.3%
8 | C=C1C[C@](OC)([C@H](O)C(=O)N[C@@H](OC)[C@@H]2C[C@@H](O)C(C)(C)[C@@H](C[C@@H](COC)OC)O2)O[C@H](C)[C@@H]1C | -92.7% (active)
9 | O=C(Nc1ccc(O)cc1)C(Cl)(Cl)Cl | 107%
10 | Cc1c(NS(=O)(=O)c2ccccc2)ccc([N+](=O)[O-])c1Cl | 77%
11 | CCCCN1CCCC[C@@H]1C(=O)N[C@H](C(=O)N(C)[C@H](C[C@@H](OC(C)=O)c1nc(C(=O)NC2CCC(C(=O)OC)CC2)cs1)C(C)C)C(C)C (some centres not stated) | 18.3%
12 | Cn1cc(-c2csc(-c3cn(CCCCN4CCCCC4)c4ccc(F)cc34)n2)c2cccnc21 | 26.8%
13 | CC1=C(CN)C2=C(C)C3(CC3)[C@@](C)(O)C(=O)C2=C1 | 91.6%
14 | CC(=O)O[C@H]1C(=O)[C@@]2(C)[C@H]([C@H](OC(=O)c3ccccc3)[C@]3(O)C[C@H](OC(=O)[C@H](OC(=O)OC[C@H]4COC(C)(C)O4)[C@@H](NC(=O)c4ccccc4)c4ccccc4)C(C)=C1C3(C)C)[C@]1(OC(C)=O)CO[C@@H]1C[C@@H]2O | -7.11% (active)
15 | Cn1cc(-c2csc(-c3cn(CCN4CCOCC4)c4ccc(F)cc34)n2)c2cccnc21 | 71%
16 | Brc1ccc2c(c1)c(-c1nc(-c3c[nH]c4ncccc34)cs1)cn2CCN1CCOCC1 | 74.6%
17 | COC(=O)[C@@H](C)C[C@H](Cc1ccccc1)NC(=O)c1csc([C@@H](C[C@H](C(C)C)N(C)C(=O)[C@@H](NC(=O)[C@H]2CCCCN2C)C2CCCCC2)OC(C)=O)n1 | 65.5%
18 | CC(=O)OC1CCC2(C)C(CCC3C2CC(=O)C2(C)C3CC(Sc3ccc(N(CCCl)CCCl)cc3)C2C(C)=O)C1 (configuration not stated) | 107%
19 | COc1ccc(S(=O)(=O)N(Cc2ccc3c(c2)C=CC(C)(C)O3)c2ccccc2)cc1OC | 77.2%

Row | Compound | growth
20 | CC[C@H](C)[C@H](NC(=O)[C@H]1CCCCN1C)C(=O)N(C)[C@H](CC(=O)c1nc(C(=O)N[C@@H](Cc2ccccc2)C[C@H](C)C(=O)O)cs1)C(C)C | 87.1%
21 | COC(=O)[C@@H](C)C[C@H](Cc1ccccc1)NC(=O)c1csc([C@@H](C[C@H](C(C)C)N(C)C(=O)[C@@H](NC(=O)C23CC(NC(C)=O)(C2)C3)C2CC2)OC(C)=O)n1 | 36.9%
22 | O=C1CC2(CC3(Cl)C(Cl)=C(Cl)C2(Cl)C3(Cl)Cl)C(=O)O1 (configuration not stated) | 107%
23 | C[n+]1c(/C=C/c2ccc(N(CCCl)CCCl)cc2)sc2ccccc21 | 85.6%
24 | CC[C@H](C)[C@H](NC(=O)NC(C)(C)C)C(=O)N(C)[C@H](C[C@@H](OC(C)=O)c1nc(C(=O)N[C@@H](Cc2ccccc2)C[C@H](C)C(=O)OC)cs1)C(C)C | 32.6%
25 | CCCCCCCC[N+](C)(CCCCCCCC)CCCCCCCC | -100% (active)
26 | CC(=O)O[C@H]1C(=O)[C@@]2(C)[C@H]([C@H](OC(=O)c3ccccc3)[C@]3(O)C[C@H](OC(=O)[C@H](OC(=O)OC[C@@H]4COC(C)(C)O4)[C@@H](NC(=O)c4ccccc4)c4ccccc4)C(C)=C1C3(C)C)[C@]1(OC(C)=O)CO[C@@H]1C[C@@H]2O | -9.73% (active)
27 | CC(=O)O[C@H]1C(=O)[C@@]2(C)[C@H]([C@H](OC(=O)c3ccccc3)[C@]3(O)C[C@H](OC(=O)[C@H](OC(=O)OCC4COC(C)(C)O4)[C@@H](NC(=O)c4ccccc4)c4ccccc4)C(C)=C1C3(C)C)[C@]1(OC(C)=O)CO[C@@H]1C[C@@H]2O (some centres not stated) | 32.9%
28 | CC[C@H](C)[C@H](NC(=O)C12CC(NC(C)=O)(C1)C2)C(=O)N(C)[C@H](C[C@@H](OC(C)=O)c1nc(C(=O)N[C@@H](Cc2ccccc2)C[C@H](C)C(=O)OC)cs1)C(C)C | 43.9%
29 | CCn1cnc2c(Nc3cccc(Cl)c3)nc(N[C@@H]3CCCC[C@@H]3N)nc21 | -44.5% (active)
30 | O=C(O)C1C(C(=O)O)C2(Cl)C(Cl)=C(Cl)C1(Cl)C2(Cl)Cl.[Hg] (configuration not stated) | 123%
31 | CC[C@H](C)[C@H](NC(=O)[C@H]1CCCCN1C)C(=O)N(C)[C@H](C[C@@H](OC(C)=O)c1nc(C(=O)N[C@@H](Cc2ccccc2)C[C@H](C)C(=O)OC)cs1)C(C)C | 38.1%
32 | CN1C(=O)C(=Cc2cn(CCCCCCn3c4ccccc4c(=O)c4ccccc43)c3ccccc23)C(=O)N(C)C1=O | 115%
33 | CC(C)(C)C(=O)OCOP(=O)(OCOC(=O)C(C)(C)C)C1CCCN(O)C1=O (configuration not stated) | -9.35% (active)
34 | COC(=O)[C@@H](C)C[C@H](Cc1ccc2ccccc2c1)NC(=O)c1csc([C@@H](C[C@H](C(C)C)N(C)C(=O)[C@@H](NC(=O)[C@H]2CCCCN2C)C(C)C)OC(C)=O)n1 | 49.1%
35 | C=C1C(=O)O[C@H]2[C@H]1CC/C(COC(=O)C(=O)c1cn(Cc3ccccc3)c3ccccc13)=C\CC[C@@]1(C)O[C@@H]21 | -90.2% (active)
36 | CN(CCCCN(C)CCOS(C)(=O)=O)CCOS(C)(=O)=O | 90.1%
37 | NC(=O)CNc1ccc([As]=[As]c2ccc(NCC(N)=O)cc2)cc1 (configuration not stated) | 32.1%
